Pol kappa inh-1 = blocks human DNA polymerase kappa activity; 400,000 tested, 0.53% active; purified Pol kappa, fluorescent DNA synthesis assay, 10 min; Potency, µM (doses to about 107 µM), for the others: at the highest dose activity, negative = inhibition, actives largely listed as inhibitors; also: % is scaled to controls: 0 for no effect and ±100 for the full control effect
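Pol kappa 10 nM + cpd, 15 min RT; start w/ substrate 50 nM final; fluorescence kinetic read, 0 and 10 min. Neg ctrl: buffer, no enzyme.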
Pol eta inh-1 = blocks human DNA polymerase eta activity | Q9Y253 | recombinant Pol eta, fluorescent DNA replication assay | Potency, µM (top dose mostly 114 µM), for the others: at the top dose activity change, negative = inhibition, most hits filed as inhibitors | 390,000 tested, 1.2% active | AID 588591; also: % is scaled to controls: 0 for no effect and ±100 for the full control effect
Target sequence (Q9Y253 whole entry, looked up): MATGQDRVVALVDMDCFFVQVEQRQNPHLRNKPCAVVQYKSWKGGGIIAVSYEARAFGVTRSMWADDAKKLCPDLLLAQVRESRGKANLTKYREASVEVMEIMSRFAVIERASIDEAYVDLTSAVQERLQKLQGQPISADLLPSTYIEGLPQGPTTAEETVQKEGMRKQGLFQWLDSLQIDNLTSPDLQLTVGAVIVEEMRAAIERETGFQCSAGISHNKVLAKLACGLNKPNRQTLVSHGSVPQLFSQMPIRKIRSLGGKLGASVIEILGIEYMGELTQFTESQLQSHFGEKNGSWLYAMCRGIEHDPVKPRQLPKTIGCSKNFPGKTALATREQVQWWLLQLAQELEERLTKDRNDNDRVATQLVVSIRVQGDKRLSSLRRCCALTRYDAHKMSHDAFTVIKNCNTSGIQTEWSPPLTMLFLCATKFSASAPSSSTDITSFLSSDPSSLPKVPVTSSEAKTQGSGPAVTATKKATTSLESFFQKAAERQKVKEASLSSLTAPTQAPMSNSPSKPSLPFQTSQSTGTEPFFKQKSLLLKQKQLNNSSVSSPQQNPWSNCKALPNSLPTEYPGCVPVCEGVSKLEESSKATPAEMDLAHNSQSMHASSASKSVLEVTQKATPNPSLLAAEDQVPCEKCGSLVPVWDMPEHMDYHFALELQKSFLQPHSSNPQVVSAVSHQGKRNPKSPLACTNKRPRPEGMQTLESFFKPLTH
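Fluorescent replication assay: 50 nM final substrate added after a 15 min room-temperature compound preincubation with 10 nM enzyme. Signal taken at 0 min and again at 10 min.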
POLI inh = blocks human DNA polymerase iota activity; AID 588590; Potency, µM (top dose mostly 115 µM), inactives show at the highest dose activity, negative = inhibition, usual class: inhibitors; Pol iota fluorescent replication assay, 10 min; Q9UNA4; 390,000 tested, 1% active
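Pol iota at 10 nM preincubated 15 min with compounds at room temperature; reaction started with fluorescent substrate, 50 nM final. Fluorescence read kinetically at 0 and 10 min; buffer-only wells as negative control.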
APEX1 inh = blocks human APE1 abasic DNA cleavage; P27695; Potency, µM (doses to about 65.8 µM), for inactives: top-dose activity change, negative = inhibition, usual class: inhibitors; 350,000 tested, 0.35% active; recombinant APE1, TAMRA/BHQ-2 abasic DNA cleavage fluorescence; AID 2517;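 also: plate controls were vehicle for no effect and reference inhibitor for full effect; nearly all actives have a fitted effect of over 55% in size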
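Enzyme (0.75 nM final) and test compound are incubated 15 min at room temperature before adding 50 nM quenched THF abasic-site duplex. Cleavage dequenches TAMRA, followed at 525/598 nm over three reads one minute apart.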
POLB inh = blocks human DNA polymerase beta activity. Pol beta primer extension/strand displacement, fluorescence kinetic. Potency, µM (doses to about 114 µM), for inactives: at the top dose activity change, negative = inhibition, actives largely listed as inhibitors. 340,000 tested, 1.3% active. AID 485314; also: % is scaled to controls: 0 for no effect and ±100 for the full control effect
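Reaction started by 50 nM substrate onto compound-treated Pol beta (10 nM, 15 min preincubation, room temperature); plates read at 0 min and 10 min. Normalized concentration-effect data fitted by four-parameter Hill equation.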
L3MBTL1 block = inhibitors of human L3MBTL1. 230,000 tested, 0.66% active. AID 485360. Potency, µM (doses to about 57.1 µM), inactives show top-dose activity, negative = inhibition, hits mostly inhibitors. Q9Y468. AlphaScreen L3MBTL1–H3K9me1 peptide binding; also: % is scaled to controls: 0 for no effect and ±100 for the full control effect; nearly all actives have a fitted effect of over 60% in size
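AlphaScreen proximity signal between nickel-chelate acceptor and streptavidin donor beads (final 10 ug/mL) reports binding of 50 nM L3MBTL1 to 75 nM biotin-H3 K9me1 peptide; complex incubated with compounds 30 min at room temperature; cefsulodin titration as control.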
Pol kappa inh-2 = Pol kappa (human) inhibition, cherry-pick confirmation; shares compounds with Pol eta inh-1; purified Pol-kappa, fluorescent strand-displacement substrate; Potency, µM, most hits filed as inhibitors; 920 tested, 76% active
Pol eta inh-2 = confirmation of human DNA polymerase eta inhibitors; Potency, µM, usual class: inhibitors; 2,600 tested, 64% active; Pol eta primer extension, TAMRA/BHQ fluorescence, 10 min; shares compounds with Pol eta inh-1
Starred values were filed as active, the others as inactive; ? = inconclusive; . = not tested or not shown; [ ] = another dose, or the depositor's remark. A selection: hits, their analogues and other compounds. The true share with any hit is near 2.5%. Calls follow the shape of the dose curve; as a rule, active = well fitted curve in the direction sought with a large enough effect; inconclusive = small, poorly fitted or top-dose-only effect, or another doubt; inactive = no such curve, though single readings can be large; an effect the other way counts as inactive or inconclusive. Potency is read from the fitted curve at half-maximal effect.

SMILES	Pol kappa inh-1	Pol eta inh-1	POLI inh	APEX1 inh	POLB inh	L3MBTL1 block	Pol eta inh-2	others
CCOc1ccc(C(=O)Nc2ccc3c(c2)C(=O)NC3=O)cc1	-9%	-15%	11%	-30%	-1%	2%	.
Cc1ccc(S(=O)(=O)N2[C@@H](c3ccc(C(C)(C)C)cc3)C(C(=O)O)=CC[C@H]2c2cccc(Cl)c2)cc1	?	89µM*	?	16%	.	-10%	?	Pol kappa inh-2=67*
O=C(/C=C/C#Cc1cccc(NS(=O)(=O)c2ccccc2)c1)NO	-6%[60.1 µM]	.	.	-2%	.	.	.
Cc1noc(NS(=O)(=O)c2ccc(NC(=O)c3ccoc3C)cc2)c1C	?	10µM*	40µM*	?	?	?	?
O=C(NCc1ccccc1)c1ccc2nc(-c3ccco3)c(-c3ccco3)nc2c1	18µM*	2.5µM*	8.9µM*	-12%	?	.	?
COc1ccc2nc(Cl)c(C3CC(c4ccco4)=NN3C(=O)CCCC(=O)O)cc2c1 (stereo not drawn)	28µM*	35µM*	22µM*	-6%	?	-14%	76*
O=C(O)c1cccc(NC(=S)NC(=O)c2ccc(-c3ccc(Cl)cc3)o2)c1	-31%	?	?	-3%	?	.	.
CC(=O)c1cccc(NC(=O)CN2C(=O)C(=O)N(Cc3ccco3)C2=O)c1	?	14µM*	50µM*	-28%	.	?	?
NC(=O)c1c(NC(=O)C2c3ccccc3Oc3ccccc32)sc2c1CCCCC2	-28%	35µM*	?	3%	45µM*	?	?
CC(Cc1c[nH]c2ccccc12)C(=O)NCc1ccco1 (stereo not drawn)	?	20µM*	?	-15%	32µM*	.	30*	Pol kappa inh-2=42*
O=C(O)c1cnn(-c2ccccc2)c1-c1ccncc1	?	22µM*	?	-3%	?	.	60*	Pol kappa inh-2=19*
COc1ccc(/C=N/NC(=O)c2[nH]c3ccc(Br)cc3c2-c2ccccc2)cc1	-14%	-18%	46%	-6%	-1%	-5%	.
Cc1c(Cl)cnn1CC(=O)NC1C(=O)N2C(C(=O)O)=C(CSc3nnnn3C)CSC12 (stereo not drawn)	?	22µM*	?	?	20µM*	.	43*
CCN(CC)CCCNC(=O)CCn1nc(-c2ccccc2)ccc1=O	-3%	-11%	-10%	2%	0%	.	.
Cc1ccc(C)c(OCC(=O)Nc2cc(NC(=O)COc3cc(C)ccc3C)cc(C(=O)O)c2)c1	-13%	50µM*	?	-34%	0%	1%	67*
CCN(C(=O)COC(=O)/C(=C/c1ccccc1)NC(C)=O)c1c(N)n(Cc2ccccc2)c(=O)[nH]c1=O	-3%	-10%	7%	.	.	.	.
N#Cc1c(-c2cccc(Cl)c2)no[n+]1[O-]	.	.	.	-7%	.	.	.
CC(C)(C)n1ncc2c(=O)n(Cc3ccc(C#N)cc3F)cnc21	2%	.	0%	-2%	.	.	.
COc1ccc(CCC(=O)Nc2ccc(OC)c(S(=O)(=O)N3CCCCC3)c2)cc1	-1%	2%	-15%	10%	.	1%	.
Cc1cc(N)c2cc(NC(=O)/C=C/c3ccccc3Cl)ccc2n1	-25%	?	48%	8%	50µM*	-24%	67*
O=C1CCCC(O)=C1N=Nc1ccc(Cl)c(Cl)c1	-4%	-18%	-19%	5%	?	?	.
COc1ccc(C2C=C(c3ccccc3)Nc3nc(NS(=O)(=O)c4ccc(C)cc4)nn32)cc1 (stereo not drawn)	-13%	-29%	27%	.	-2%	.	.
Oc1ccc(NCc2ccccc2OCc2ccc(Cl)cc2)cc1	?	-16%	?	.	?	.	?
Cc1csc(N=Cc2ccc([N+](=O)[O-])o2)n1	.	18µM*	.	.	.	.	?
Clc1ccc(-c2nnc3sc(Cc4cccs4)nn23)cc1	-23%	?	-6%	4%	?	?	.
SMILES	Pol kappa inh-1	Pol eta inh-1	POLI inh	APEX1 inh	POLB inh	L3MBTL1 block	Pol eta inh-2	others
CC(C)CSC1=NSC2=NC(=O)/C(=C\c3coc4ccccc4c3=O)C(=N)N12	-30%	18µM*	?	1%	45µM*	.	76*
Cc1csc(NC(=O)CSc2sc3c(O)cc(=O)[nH]c3c2C#N)n1	28µM*	18µM*	7.9µM*	8%	45µM*	.	?	Pol kappa inh-2=?
COc1ccccc1/C=C/C=c1\sc2nc(=O)c(Cc3ccccc3)nn2c1=O	35µM*	20µM*	4.5µM*	?	?	.	38*
O=c1cnc2cncnc2n1Cc1ccccc1Cl	0%[60.1 µM]	.	.	-3%	.	.	.
Cc1ccc(S(=O)(=O)N2[C@@H](c3ccc(Br)cc3)C(C(=O)O)=CC[C@H]2c2ccc(Cl)c(Cl)c2)cc1	-18%	89µM*	-25%	12%	.	-3%	.	Pol kappa inh-2=?
O=C(NN1C(=O)/C(=C/c2cccs2)SC1=S)c1cccnc1	-35%	8%	-10%	-2%	-21%	-6%	.
CC(=O)c1ccc(NS(=O)(=O)c2c(C)nc3scc(C)n3c2=O)cc1	-4%	0%	1%	.	18%	.	.
O=C(NCc1ccco1)c1c[nH]c2ccc(S(=O)(=O)Nc3ccc(F)cc3F)cc2c1=O	-26%	50µM*	?	.	?	.	.	Pol kappa inh-2=?
Cc1ccc(S(=O)(=O)N2CN(Cc3ccco3)c3nc4ccccc4nc32)cc1	-20%	-15%	9%	-5%	-18%	-3%	.
O=C(O)c1cc([N+](=O)[O-])ccc1-c1ccc([N+](=O)[O-])cc1C(=O)O	.	20µM*	.	.	.	.	60*	Pol kappa inh-2=3.8*
O=C(NC(=S)Nc1ccc(S(=O)(=O)Nc2nccs2)cc1)c1ccc(Br)o1	-21%	11%	?	-3%	3%	.	.
CCn1cc(C(=O)O)c(=O)c2cc(F)c(N/N=C/c3ccccc3[N+](=O)[O-])cc21	-4%	5.6µM*	13%	1%	?	11%	43*

High-throughput results deposited in PubChem BioAssay by National Center for Advancing Translational Sciences (NCATS).
